Experimental data taken from PubChem BioAssay (EPA / NIEHS).
Inconclusive results are not listed. The source made the active and inactive calls. Rule for the calls: active = hit-call score of the fitted dose curve at least 0.9, where 1 is the maximum; inconclusive = response in the unintended direction; inactive = score below 0.9.

tested on: not listed separately; experiment: TOX21_p53_BLA_p2_viability: Viability Assessment in the Tox21 HCT-116 p53 Agonism Beta-lactamase Assay, Phase 2 (AID 2283591);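 note: compound exposure lasted 16 h at 37 °C; actives lower the ATP signal meaning cytotoxicity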
Procedure, shortened: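 Cytotoxicity readout: CellTiter-Glo ATP luminescence, 30 min at room temperature, after the beta-lactamase read. Cells were HCT116 exposed 16 h at 37C to compounds pin-transferred at 217-fold dilution from DMSO stocks.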

SMILES | outcome
NS(=O)(=O)c1cc2c(cc1C(F)(F)F)NCNS2(=O)=O | inactive
CC[C@H](CC[C@@H](C)[C@H]1CC[C@H]2[C@@H]3CC=C4C[C@@H](O)CC[C@]4(C)[C@H]3CC[C@]12C)C(C)C | inactive
CCC(C)SSC(C)CC (stereo unspecified) | inactive
CC(=O)c1ccc2c(c1)N(CCCN(C)C)c1ccccc1S2 | inactive
ClC/C=C/CCl | inactive
ClCC=CCCl | inactive
CCCC(=O)OC(=O)CCC | inactive
BrC/C=C/CBr | inactive
CN1CCCN=C1/C=C/c1cccs1 | inactive
O=C(CCc1ccc(O)cc1)c1c(O)cc(O)cc1O | inactive
O=C(Nc1ccc(O)cc1)c1ccccc1O | inactive
Cc1ncc(CO)c(C=O)c1O | inactive
Cc1ccc2c(c1)c1c3n2CCNC3CCC1 (stereo unspecified) | inactive
O=C(O)CNCC(=O)O | inactive
C[C@@]12CCC[C@H]1[C@@H]1CC[C@H]3C[C@@H](O)CC[C@]3(C)[C@H]1CC2 | inactive
SCCCCCCCCS | inactive
CC(C)(C)C(=O)CC(=O)C(C)(C)C | inactive
CS(=O)(=O)OCCCNCCCOS(C)(=O)=O | inactive
CN(C)CC/C=C1/c2ccccc2COc2ccc(CC(=O)O)cc21 | inactive
CC(=C(CCOC(=O)C(C)C)SSC(CCOC(=O)C(C)C)=C(C)N(C=O)Cc1cnc(C)nc1N)N(C=O)Cc1cnc(C)nc1N | inactive
C=CC(=O)OCCCl | inactive

molecular target: Cellular tumor antigen p53 (Homo sapiens) (UniProt P04637); experiment: TOX21_p53_BLA_p3_ratio: Tox21 HCT-116 p53 Agonism Beta-lactamase Assay, Ratio, Phase 3 (AID 2283596)
Procedure, shortened: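 HCT116 p53-bla cells (4000/well) given compound in DMSO (217-fold dilution) after 5 h, incubated 16 h at 37C. CCF4-AM substrate 2 h at room temperature; 460/530 nm emission ratio, gain fitted against DMSO.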

Sequence of Cellular tumor antigen p53 (Homo sapiens) (P04637 whole entry, looked up): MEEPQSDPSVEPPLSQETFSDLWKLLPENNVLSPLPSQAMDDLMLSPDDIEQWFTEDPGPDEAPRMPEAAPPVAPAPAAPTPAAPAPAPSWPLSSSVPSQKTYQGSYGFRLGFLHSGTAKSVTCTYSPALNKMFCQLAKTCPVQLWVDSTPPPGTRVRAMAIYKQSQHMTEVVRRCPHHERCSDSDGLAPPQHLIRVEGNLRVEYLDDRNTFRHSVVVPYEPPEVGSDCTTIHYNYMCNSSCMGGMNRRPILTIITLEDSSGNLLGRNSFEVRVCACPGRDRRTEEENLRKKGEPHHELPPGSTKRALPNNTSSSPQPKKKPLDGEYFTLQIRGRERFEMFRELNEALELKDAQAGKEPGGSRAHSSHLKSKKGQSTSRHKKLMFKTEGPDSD

SMILES | outcome
CCCCN1C=CN(C)C1 | inactive
O=C(O)c1c(Cl)cccc1Cl | inactive
CC[N+](CC)(CC)CCOc1cccc(OCC[N+](CC)(CC)CC)c1OCC[N+](CC)(CC)CC | inactive
CCOC(=O)[C@H](CCc1ccccc1)N[C@@H](C)C(=O)N1C(=O)N(C)C[C@H]1C(=O)O | inactive
Nc1ncnc2c1ncn2[C@H]1CC[C@@H](CO)O1 | inactive
Cc1nc2n(c(=O)c1CCN1CCC(c3noc4cc(F)ccc34)CC1)CCC[C@H]2O | inactive
C1COC1 | inactive
CC[C@@]1(O)C[C@@H]2CN(CCc3c([nH]c4ccccc34)[C@@](C(=O)OC)(c3cc4c(cc3OC)N(C)[C@H]3[C@@](O)(C(=O)OC)[C@H](OC(C)=O)[C@]5(CC)C=CCN6CC[C@]43[C@@H]65)C2)C1 | inactive
O=c1[nH]c2ccc(Cl)cc2o1 | inactive
O=c1[nH]c(=O)n([C@H]2C[C@H](O)[C@@H](CO)O2)cc1Br | inactive
Cn1c(=O)c2c(ncn2CC(O)CO)n(C)c1=O (stereo unspecified) | inactive
Nc1nc(/C(=C/CC(=O)O)C(=O)N[C@@H]2C(=O)N3C(C(=O)O)=CCS[C@H]23)cs1 | inactive
C[N+](C)(C)CC[N+]1(C)Cc2c(Cl)c(Cl)c(Cl)c(Cl)c2C1 | inactive
Cc1cc(C(=O)O)ccc1[N+](=O)[O-] | inactive
O.O=C([O-])CC([S-])C(=O)[O-].[Au+].[Na+].[Na+] (stereo unspecified) | inactive
O=C1c2ccccc2-c2ccccc21 | inactive
CC(C)Cc1nccs1 | inactive
BrCCCCCBr | inactive
O=[N+]([O-])c1ccccc1CCO | inactive

SMILES | outcome
NS(=O)(=O)c1cc2c(cc1C(F)(F)F)NCNS2(=O)=O | inactive
CC[C@H](CC[C@@H](C)[C@H]1CC[C@H]2[C@@H]3CC=C4C[C@@H](O)CC[C@]4(C)[C@H]3CC[C@]12C)C(C)C | inactive
CCC(C)SSC(C)CC (stereo unspecified) | inactive
CC(=O)c1ccc2c(c1)N(CCCN(C)C)c1ccccc1S2 | inactive
ClC/C=C/CCl | inactive
ClCC=CCCl | inactive
CCCC(=O)OC(=O)CCC | inactive
BrC/C=C/CBr | inactive
CN1CCCN=C1/C=C/c1cccs1 | inactive
O=C(Nc1ccc(O)cc1)c1ccccc1O | inactive
Cc1ncc(CO)c(C=O)c1O | inactive
Cc1ccc2c(c1)c1c3n2CCNC3CCC1 (stereo unspecified) | inactive
O=C(O)CNCC(=O)O | inactive
C[C@@]12CCC[C@H]1[C@@H]1CC[C@H]3C[C@@H](O)CC[C@]3(C)[C@H]1CC2 | inactive
SCCCCCCCCS | inactive
CC(C)(C)C(=O)CC(=O)C(C)(C)C | inactive
CS(=O)(=O)OCCCNCCCOS(C)(=O)=O | inactive
CN(C)CC/C=C1/c2ccccc2COc2ccc(CC(=O)O)cc21 | inactive
CC(=C(CCOC(=O)C(C)C)SSC(CCOC(=O)C(C)C)=C(C)N(C=O)Cc1cnc(C)nc1N)N(C=O)Cc1cnc(C)nc1N | inactive

tested on: not listed separately; experiment: TOX21_p53_BLA_p4_viability: Viability Assessment in the Tox21 HCT-116 p53 Agonism Beta-lactamase Assay, Phase 4 (AID 2283597);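 note: hits lower the luminescence signal meaning cytotoxicity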
Procedure, shortened: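 Following a 16 h exposure at 37C, the treated HCT116 wells were first read for the FRET ratio. They were then lysed with CellTiter-Glo, and ATP luminescence was recorded after 30 min at room temperature.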

SMILES | outcome
CCCCN1C=CN(C)C1 | inactive
O=C(O)c1c(Cl)cccc1Cl | inactive
CC[N+](CC)(CC)CCOc1cccc(OCC[N+](CC)(CC)CC)c1OCC[N+](CC)(CC)CC | inactive
CCOC(=O)[C@H](CCc1ccccc1)N[C@@H](C)C(=O)N1C(=O)N(C)C[C@H]1C(=O)O | inactive
Nc1ncnc2c1ncn2[C@H]1CC[C@@H](CO)O1 | inactive
Cc1nc2n(c(=O)c1CCN1CCC(c3noc4cc(F)ccc34)CC1)CCC[C@H]2O | inactive
C1COC1 | inactive
CC[C@@]1(O)C[C@@H]2CN(CCc3c([nH]c4ccccc34)[C@@](C(=O)OC)(c3cc4c(cc3OC)N(C)[C@H]3[C@@](O)(C(=O)OC)[C@H](OC(C)=O)[C@]5(CC)C=CCN6CC[C@]43[C@@H]65)C2)C1 | inactive
O=c1[nH]c2ccc(Cl)cc2o1 | inactive
O=c1[nH]c(=O)n([C@H]2C[C@H](O)[C@@H](CO)O2)cc1Br | inactive
Cn1c(=O)c2c(ncn2CC(O)CO)n(C)c1=O (stereo unspecified) | inactive
Nc1nc(/C(=C/CC(=O)O)C(=O)N[C@@H]2C(=O)N3C(C(=O)O)=CCS[C@H]23)cs1 | inactive
C[N+](C)(C)CC[N+]1(C)Cc2c(Cl)c(Cl)c(Cl)c(Cl)c2C1 | inactive
Cc1cc(C(=O)O)ccc1[N+](=O)[O-] | inactive
O.O=C([O-])CC([S-])C(=O)[O-].[Au+].[Na+].[Na+] (stereo unspecified) | inactive
O=C1c2ccccc2-c2ccccc21 | inactive
CC(C)Cc1nccs1 | inactive
BrCCCCCBr | inactive
O=[N+]([O-])c1ccccc1CCO | inactive

SMILES | outcome
NS(=O)(=O)c1cc2c(cc1C(F)(F)F)NCNS2(=O)=O | inactive
CC[C@H](CC[C@@H](C)[C@H]1CC[C@H]2[C@@H]3CC=C4C[C@@H](O)CC[C@]4(C)[C@H]3CC[C@]12C)C(C)C | inactive
CCC(C)SSC(C)CC (stereo unspecified) | inactive
CC(=O)c1ccc2c(c1)N(CCCN(C)C)c1ccccc1S2 | inactive
ClC/C=C/CCl | inactive
ClCC=CCCl | inactive
CCCC(=O)OC(=O)CCC | inactive
BrC/C=C/CBr | inactive
CN1CCCN=C1/C=C/c1cccs1 | inactive
O=C(Nc1ccc(O)cc1)c1ccccc1O | inactive
Cc1ncc(CO)c(C=O)c1O | inactive
Cc1ccc2c(c1)c1c3n2CCNC3CCC1 (stereo unspecified) | inactive
O=C(O)CNCC(=O)O | inactive
SCCCCCCCCS | inactive
CC(C)(C)C(=O)CC(=O)C(C)(C)C | inactive
CS(=O)(=O)OCCCNCCCOS(C)(=O)=O | inactive
CN(C)CC/C=C1/c2ccccc2COc2ccc(CC(=O)O)cc21 | inactive
CC(=C(CCOC(=O)C(C)C)SSC(CCOC(=O)C(C)C)=C(C)N(C=O)Cc1cnc(C)nc1N)N(C=O)Cc1cnc(C)nc1N | inactive
